Assay results reported in PubChem BioAssay (NCATS).
Inconclusive results are not listed. A call without a number means that no potency is given here. Activity calls are given as the source filed them. Calls follow the shape of the dose curve; as a rule, active = well fitted cell-killing curve with a large enough effect; inconclusive = small, poorly fitted or top-dose-only effect; inactive = no such curve, though single readings can be large or run the other way.

assay: qHTS of pediatric cancer cell lines to identify multiple opportunities for drug repurposing: Primary screen for SJ-GBM2 cells (AID 1347091); conditions: SJ-GBM2 viability, CellTiter-Glo luminescence, 48 h; series mostly up to 46 µM
How it was run: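 Cell viability, CellTiter-Glo luminescence; 500-1,000 cells/well, 8- or 11-point titration, 48 h compound exposure at 37 degrees C, 5% CO2. Controls: DMSO neutral, bortezomib 2.3 µM final as positive.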
Potency is read from the fitted curve at half-maximal effect.

SMILES	Potency
CC(C(=O)O)c1ccc2c(c1)CC(=O)c1ccccc1S2 (stereo not drawn)	inactive
CCCOc1ccc(C(=O)OCCN(CC)CC)cc1N	inactive
N[C@@H](C(=O)N[C@@H]1C(=O)N2C(C(=O)O)=C(Cl)CS[C@H]12)c1ccccc1	inactive
CC(C)OC(=O)C(C(=O)OC(C)C)=C1SC=CS1	inactive
COc1nc(N)nc2c1ncn2[C@@H]1O[C@H](CO)[C@@H](O)[C@@H]1O	inactive
CCOc1cc(N)c(Cl)cc1C(=O)NCC1CN(Cc2ccc(F)cc2)CCO1 (stereo not drawn)	inactive
CN1CCN(c2c(F)cc3c(=O)c(C(=O)O)cn4c3c2OCN4C)CC1	inactive
CN1CCN(c2c(F)cc3c(=O)c(C(=O)O)cn(CCF)c3c2F)CC1	inactive
COc1ccc(-c2ccc3cc(C(=O)O)ccc3c2)cc1C12CC3CC(CC(C3)C1)C2	1.87 µM (active)
NCCCC(O)(P(=O)(O)O)P(=O)(O)O	inactive
CCn1cc(C(=O)O)c(=O)c2cc(F)c(N3CCN(C)CC3)cc21	inactive
CO[C@@H]1[C@@H](OC(N)=O)[C@@H](O)[C@H](Oc2ccc3c(O)c(NC(=O)c4ccc(O)c(CC=C(C)C)c4)c(=O)oc3c2C)OC1(C)C	inactive
Cc1c(-c2ccc(O)cc2)n(Cc2ccc(OCCN3CCCCCC3)cc2)c2ccc(O)cc12	inactive
CCC(C)(C)c1ccc(CC(C)CN2C[C@@H](C)O[C@@H](C)C2)cc1 (stereo partly drawn)	inactive
O=C(O)c1ccc(-n2nc(-c3ccccc3O)nc2-c2ccccc2O)cc1	20.9 µM (active)
CC(=O)CC(c1ccccc1)c1c(O)c2ccccc2oc1=O (stereo not drawn)	inactive
NNC(=O)c1ccncc1	inactive

SMILES	Potency
NC(N)=NC(N)=NCCc1ccccc1	inactive
COc1cccc(N(C)C(=S)Oc2ccc3c(c2)CCCC3)n1	inactive
O=c1oc2c(O)c(O)cc3c(=O)oc4c(O)c(O)cc1c4c23	inactive
CN1CCCC(n2nc(Cc3ccc(Cl)cc3)c3ccccc3c2=O)CC1 (stereo not drawn)	1.32 µM (active)
COc1ccc2cc3[n+](cc2c1OC)CCc1cc2c(cc1-3)OCO2	inactive
CC1=NN(c2ccccc2)C(=O)C1	inactive
COc1cc2c(Nc3ccc(Br)cc3F)ncnc2cc1OCC1CCN(C)CC1	inactive
Nc1[nH]c(=O)ncc1F	inactive
COC(c1ccccc1)(c1ccccc1)[C@H](Oc1nc(C)cc(C)n1)C(=O)O	inactive
CCN[C@H]1C[C@H](C)S(=O)(=O)c2sc(S(N)(=O)=O)cc21	inactive
Nc1nc(=S)c2[nH]cnc2[nH]1	0.935 µM (active)
CCCCc1oc2ccc(NS(C)(=O)=O)cc2c1C(=O)c1ccc(OCCCN(CCCC)CCCC)cc1	11.8 µM (active)
O=C(O)c1cn(C2CC2)c2cc(N3CCNCC3)c(F)cc2c1=O	inactive
CCc1cc(C(N)=S)ccn1	inactive
CC(C)(C)NC(=O)[C@H]1CC[C@H]2[C@@H]3CC[C@H]4NC(=O)C=C[C@]4(C)[C@H]3CC[C@]12C	14.8 µM (active)
CCCc1cc(C(N)=S)ccn1	inactive
